Assay results published in ChEMBL document CHEMBL4513146, “CO-ADD screening of Karazin Kharkiv National University (Ukraine) compounds”.
Results with a measured potency or affinity are listed apart.

Columns and labels:
Klebsiella pneumoniae = conditions: Concentration 32 ug.mL-1;; ASSAY_TEST Inhibition of Bacterial Growth; detection method Absorption (OD600); MEDIA CAMHB; plate type 384well; NBS; CORNING #3640; time 18 hr
Candida albicans = conditions: Concentration 32 ug.mL-1; ASSAY_TEST Inhibition of Fungal Growth; detection method Absorption (OD530)
Cryptococcus neoformans = conditions: Concentration 32 ug.mL-1; ASSAY_TEST Inhibition of Fungal Growth; detection method Resazurin; Absorption (OD600-OD570); plate type 384well; NBS; CORNING #3640

SMILES: Cc1c(Cl)cccc1NC(=O)Cn1nc2c3c4c(sc3ncn2c1=O)CCCCC4
- Inhibition (Klebsiella pneumoniae): 9.28%
- Inhibition (Candida albicans): 4.44%
- Inhibition (Cryptococcus neoformans): -27.44%

SMILES: Cc1ccc(NC(=O)Cn2nc3ccc(-c4ccc(Cl)cc4)nn3c2=O)cc1
- Inhibition (Klebsiella pneumoniae): 3.71%
- Inhibition (Candida albicans): 1.61%
- Inhibition (Cryptococcus neoformans): -4.05%

SMILES: Cc1ccc(-c2ccc3nn(Cc4cc(F)cc(F)c4)c(=O)n3n2)cc1C
- Inhibition (Klebsiella pneumoniae): 3.15%
- Inhibition (Candida albicans): 0.47%
- Inhibition (Cryptococcus neoformans): -8.58%

SMILES: COc1cccc(-n2ccn3c(SCc4ccc(C)cc4)nnc3c2=O)c1
- Inhibition (Klebsiella pneumoniae): 12.94%
- Inhibition (Candida albicans): 3.44%
- Inhibition (Cryptococcus neoformans): -15.83%

SMILES: Cc1cccc(N(Cc2cccc(Cl)c2)S(=O)(=O)c2cccn3c(C)nnc23)c1
- Inhibition (Klebsiella pneumoniae): 4.74%
- Inhibition (Candida albicans): 3%
- Inhibition (Cryptococcus neoformans): -4.93%

SMILES: O=C(Cn1nc2c(SC3CCCCC3)nccn2c1=O)Nc1ccc(F)cc1
- Inhibition (Klebsiella pneumoniae): 10.22%
- Inhibition (Candida albicans): 0.1%
- Inhibition (Cryptococcus neoformans): -30.85%

SMILES: CCc1nnc2c(=O)n(CC(=O)Nc3ccc4c(c3)OCCO4)c3ccccc3n12
- Inhibition (Klebsiella pneumoniae): 1.64%
- Inhibition (Candida albicans): 13.49%
- Inhibition (Cryptococcus neoformans): -11.52%

SMILES: O=C(Cn1nc2c3cc(-c4ccc(F)cc4)nn3ccn2c1=O)N1CCCc2ccccc21
- Inhibition (Klebsiella pneumoniae): 8.12%
- Inhibition (Candida albicans): 1.02%
- Inhibition (Cryptococcus neoformans): -21.22%

SMILES: COc1cccc(Oc2nccn3c(=O)n(CC(=O)Nc4ccc(Br)cc4F)nc23)c1
- Inhibition (Klebsiella pneumoniae): 17.17%
- Inhibition (Candida albicans): 0.55%
- Inhibition (Cryptococcus neoformans): -10.01%

SMILES: O=C(CSc1nnc2c(=O)n(-c3ccccc3)ccn12)Nc1cc(F)ccc1F
- Inhibition (Klebsiella pneumoniae): -0.92%
- Inhibition (Candida albicans): 1.57%
- Inhibition (Cryptococcus neoformans): -15%

SMILES: CSc1cccc(NC(=O)Cn2c(=O)c3nnc(C)n3c3ccccc32)c1
- Inhibition (Klebsiella pneumoniae): 4.53%
- Inhibition (Candida albicans): 4.76%
- Inhibition (Cryptococcus neoformans): -2.25%

SMILES: COc1cc(OC)c(NC(=O)Cn2nc3c4c5c(sc4ncn3c2=O)CC(C)CC5)cc1Cl (centres undefined)
- Inhibition (Klebsiella pneumoniae): 11.66%
- Inhibition (Candida albicans): 3.55%
- Inhibition (Cryptococcus neoformans): -23.25%

SMILES: CCCCOc1ccc(-c2cc3c4nnc(SCC(=O)Nc5ccc(Cl)cc5)n4ccn3n2)cc1
- Inhibition (Klebsiella pneumoniae): 11.84%
- Inhibition (Candida albicans): 2.71%
- Inhibition (Cryptococcus neoformans): -15.55%

SMILES: O=C(Cn1nc2c(SCc3ccc(Cl)cc3)nccn2c1=O)N1CCN(c2ccccc2)CC1
- Inhibition (Klebsiella pneumoniae): 2.24%
- Inhibition (Candida albicans): 4.87%
- Inhibition (Cryptococcus neoformans): -2.91%

SMILES: Cc1ccc(-c2ccc3nn(CC(=O)N4CCN(c5ccc(F)cc5)CC4)c(=O)n3n2)cc1C
- Inhibition (Klebsiella pneumoniae): 1.03%
- Inhibition (Candida albicans): 7.38%
- Inhibition (Cryptococcus neoformans): -10.89%

SMILES: Cc1c(Cl)cccc1NC(=O)Cn1nc2c(SCc3ccccc3)nccn2c1=O
- Inhibition (Klebsiella pneumoniae): 1.96%
- Inhibition (Candida albicans): 2.12%
- Inhibition (Cryptococcus neoformans): -7.14%

SMILES: CC(=O)c1ccc(NC(=O)Cn2nc3ccc(-c4ccccc4)nn3c2=O)cc1
- Inhibition (Klebsiella pneumoniae): 10.95%
- Inhibition (Candida albicans): 2.61%
- Inhibition (Cryptococcus neoformans): -13.06%

SMILES: Cc1ccc(S(=O)(=O)Nc2ccc3nnc(-c4ccccc4)n3n2)cc1C
- Inhibition (Klebsiella pneumoniae): 0.88%
- Inhibition (Candida albicans): 0.52%
- Inhibition (Cryptococcus neoformans): -4.99%

SMILES: CCc1nnc2c(SCC(=O)Nc3cc(Cl)ccc3C)nc3ccccc3n12
- Inhibition (Klebsiella pneumoniae): 15.39%
- Inhibition (Candida albicans): 3.09%
- Inhibition (Cryptococcus neoformans): -9.04%

SMILES: COc1ccc(C)cc1NC(=O)Cn1nc2c(N3CCSCC3)nc3ccccc3n2c1=O
- Inhibition (Klebsiella pneumoniae): 14.66%
- Inhibition (Candida albicans): -2.66%
- Inhibition (Cryptococcus neoformans): -24.78%

SMILES: COc1cccc(CN(c2ccc(Cl)cc2)S(=O)(=O)c2ccc3nncn3c2)c1
- Inhibition (Klebsiella pneumoniae): 6.15%
- Inhibition (Candida albicans): 2.49%
- Inhibition (Cryptococcus neoformans): -6.94%

SMILES: O=C(Cn1nc2ccc(-c3ccccc3)nn2c1=O)Nc1ccc(F)c(Cl)c1
- Inhibition (Klebsiella pneumoniae): 7.19%
- Inhibition (Candida albicans): 1.94%
- Inhibition (Cryptococcus neoformans): -6.93%

SMILES: COc1ccc(-n2ccn3c(SCC(=O)N4CCN(c5ccccc5F)CC4)nnc3c2=O)cc1
- Inhibition (Klebsiella pneumoniae): 15.6%
- Inhibition (Candida albicans): 2.59%
- Inhibition (Cryptococcus neoformans): -14.55%

SMILES: COc1ccc(-n2ccn3c(=O)n(Cc4ccccc4Cl)nc3c2=O)cc1Cl
- Inhibition (Klebsiella pneumoniae): 3.5%
- Inhibition (Candida albicans): 1.04%
- Inhibition (Cryptococcus neoformans): 0.74%

SMILES: COc1ccccc1N1CCN(C(=O)Cn2nc3ccc(-c4ccc(Cl)cc4)nn3c2=O)CC1
- Inhibition (Klebsiella pneumoniae): 12.66%
- Inhibition (Candida albicans): -1.54%
- Inhibition (Cryptococcus neoformans): -12.15%

SMILES: Cc1cccc(NC(=O)Cn2nc3ccc(-c4ccccc4)nn3c2=O)c1
- Inhibition (Klebsiella pneumoniae): 6.7%
- Inhibition (Candida albicans): 4.41%
- Inhibition (Cryptococcus neoformans): -14.95%

SMILES: COc1ccc(Cl)cc1NC(=O)Cn1nc2c3cc(-c4ccc(C)cc4)nn3ccn2c1=O
- Inhibition (Klebsiella pneumoniae): 5.55%
- Inhibition (Candida albicans): 14.91%
- Inhibition (Cryptococcus neoformans): -9.24%

SMILES: Cc1cc(C)c(NC(=O)Cn2nc3c(SCc4ccc(Cl)cc4)nccn3c2=O)c(C)c1
- Inhibition (Klebsiella pneumoniae): 8.66%
- Inhibition (Candida albicans): 25.19%
- Inhibition (Cryptococcus neoformans): -17.24%
